From PubChem BioAssay
Calls of active or inactive are those of the source. Unless noted, the rule behind the calls is not given here.

Tests used:
[1] = compound effects on lung adenocarcinoma cell viability – A549, calcein-AM fluorescence, 48 h, basal, profiling panel (AID 1162); conditions: higher = more signal; note: test concentration not given here
[2] = compound effects on differentiated 3T3-L1 adipocyte viability – cell-based, 3T3-L1 adipocytes, calcein-AM fluorescence, 48 h, basal, profiling panel (AID 1163); conditions: 3T3-L1 adipocytes viability, higher = more signal; note: test concentration not given here
[3] = compound effects on hepatocellular carcinoma cell viability – HepG2, calcein-AM fluorescence, 48 h, basal, profiling panel (AID 1164); conditions: higher = more signal; note: test concentration not given here
[4] = compound effects on multiple myeloma cell viability – MM1S, calcein-AM fluorescence, 48 h, basal, profiling panel (AID 1165); conditions: higher = more signal; note: test concentration not given here
[5] = calcein-AM signal in unstimulated myeloma cells – cell-based, calcein-AM fluorescence, 48 h, PK04 Diversity Set, profiling panel (AID 1166); conditions: RPMI8226 myeloma viability, higher = more signal;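 note: cells grown under basal conditions without added stimulus; test concentration not given here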
[6] = JC-1 mitochondrial signal, unstimulated HepG2 cells – cell-based, JC-1 fluorescence, 24 h, 100 nL compound, profiling panel (AID 1167); conditions: HepG2 mitochondrial potential, higher = more signal; note: test concentration not given here
[7] = JC-1 mitochondrial signal, unstimulated adipocytes – cell-based, JC-1 fluorescence, 3T3-L1 adipocytes, 24 h, 100 nL compound, profiling panel (AID 1168); conditions: JC-1 mitochondrial fluorescence, higher = more signal, called active from +8 up or from −8 down; note: test concentration not given here
[8] = JC-1 mitochondrial signal, unstimulated myeloma cells – cell-based, JC-1 fluorescence, RPMI8226, 24 h, 100 nL compound, profiling panel (AID 1169); conditions: JC-1 mitochondrial potential fluorescence, higher = more signal; note: test concentration not given here
[9] = JC-1 mitochondrial signal, unstimulated MM1S myeloma – cell-based, JC-1 fluorescence, 24 h, 100 nL compound, profiling panel (AID 1170); conditions: MM1S mitochondrial potential, higher = more signal; note: test concentration not given here
[10] = resazurin metabolic signal in A549 cells – cell-based, resazurin fluorescence, 24 h, PK04 Diversity Set, profiling panel (AID 1171); conditions: A549 viability, higher = more signal, called active from +8 up or from −8 down; note: test concentration not given here
[11] = resazurin metabolic signal in HepG2 cells – cell-based, resazurin fluorescence, 24 h, PK04 Diversity Set, profiling panel (AID 1172); conditions: HepG2 viability, higher = more signal; note: test concentration not given here
[12] = budding yeast growth changes without added modifier – OD600, strain BY4716, 24 h, basal condition, primary screen (AID 1173); conditions: S. cerevisiae BY4716 growth, OD600, 24 h; higher = more signal, called active from +8 up or from −8 down
[13] = viability profiling in MM1S myeloma cells – cell-based, resazurin fluorescence, basal, 24 h, PK04 Diversity Set, profiling panel (AID 1174); conditions: higher = more signal, called active from +8 up or from −8 down; note: test concentration not given here
[14] = molecular target: Dihydroorotate dehydrogenase (quinone), mitochondrial (Plasmodium falciparum (isolate 3D7)) (UniProt Q08210); experiment: inhibition of P. falciparum DHODH – biochemical, C-terminal His tag, absorbance 600 nm, primary screen (AID 1175); conditions: PfDHODH enzyme, DCIP absorbance 600 nm; higher = more signal, called active from +8 up or from −8 down;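 note: recombinant parasite enzyme with a five histidine tag at its C terminus; test concentration not given here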
[15] = inhibition of PAO1 biofilm formation – strain PAO1, LB-PBS medium, absorbance 600 nm, primary screen (AID 1176); note: test concentration not given here; conditions: P. aeruginosa PAO1 growth/biofilm, A600, 12 h; higher = more signal
[16] = growth modulation of vineyard yeast isolate – strain RM11-1a, OD600, basal, 24 h, primary screen (AID 1177);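 note: cultures grown under basal conditions with no added stressor; test concentration not given here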; conditions: S. cerevisiae RM11-1a growth, OD600, 24 h; higher = more signal, called active from +8 up or from −8 down
[17] = growth of efflux-deficient E. coli DRC39 – strain DRC39, OD650, 24 h, E. coli filamentation inducers, primary screen (AID 1178);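 note: growth measured as culture turbidity by optical density at 650 nm; test concentration not given here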; conditions: E. coli DRC39 acrAB, higher = more signal, called active from +8 up or from −8 down
[18] = growth of efflux-deficient E. coli DRC39 – strain DRC39, OD650, 48 h, E. coli filamentation inducers, primary screen (AID 1179);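 note: screen aims at cell division blockers that make cells filament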; conditions: E. coli DRC39 delta-acrAB growth, higher = more signal, called active from +8 up or from −8 down
[19] = viability profiling in RPMI8226 myeloma cells – cell-based, resazurin fluorescence, basal, 24 h, PK04 Diversity Set, profiling panel (AID 1180); conditions: higher = more signal;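 note: RPMI8826 multiple myeloma cell line at 5000 cells per well; test concentration not given here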
[20] = molecular target: E3 ubiquitin-protein ligase XIAP (Homo sapiens) (UniProt P98170); experiment: small molecules binding XIAP protein – biophysical, small-molecule microarray, fluorescence 635 nm, primary screen (AID 1181); conditions: higher = more signal;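 note: score merges 667 nm emission and signal to noise over triplicate slides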
E3 ubiquitin-protein ligase XIAP (Homo sapiens), sequence (P98170 whole entry, looked up): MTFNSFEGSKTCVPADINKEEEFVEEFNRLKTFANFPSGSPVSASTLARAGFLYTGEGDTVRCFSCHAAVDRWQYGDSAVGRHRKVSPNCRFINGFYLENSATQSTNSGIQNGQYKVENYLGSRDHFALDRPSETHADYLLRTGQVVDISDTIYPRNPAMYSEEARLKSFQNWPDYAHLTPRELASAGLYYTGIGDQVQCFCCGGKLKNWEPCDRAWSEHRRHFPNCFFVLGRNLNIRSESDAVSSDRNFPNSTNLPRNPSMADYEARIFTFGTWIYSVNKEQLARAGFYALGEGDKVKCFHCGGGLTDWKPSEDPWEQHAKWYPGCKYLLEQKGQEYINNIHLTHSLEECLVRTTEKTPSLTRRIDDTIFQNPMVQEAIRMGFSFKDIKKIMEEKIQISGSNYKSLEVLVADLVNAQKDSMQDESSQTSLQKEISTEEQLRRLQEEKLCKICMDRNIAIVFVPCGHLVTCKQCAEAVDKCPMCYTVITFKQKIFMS

Dihydroorotate dehydrogenase (quinone), mitochondrial (Plasmodium falciparum (isolate 3D7)), sequence (Q08210 whole entry, looked up): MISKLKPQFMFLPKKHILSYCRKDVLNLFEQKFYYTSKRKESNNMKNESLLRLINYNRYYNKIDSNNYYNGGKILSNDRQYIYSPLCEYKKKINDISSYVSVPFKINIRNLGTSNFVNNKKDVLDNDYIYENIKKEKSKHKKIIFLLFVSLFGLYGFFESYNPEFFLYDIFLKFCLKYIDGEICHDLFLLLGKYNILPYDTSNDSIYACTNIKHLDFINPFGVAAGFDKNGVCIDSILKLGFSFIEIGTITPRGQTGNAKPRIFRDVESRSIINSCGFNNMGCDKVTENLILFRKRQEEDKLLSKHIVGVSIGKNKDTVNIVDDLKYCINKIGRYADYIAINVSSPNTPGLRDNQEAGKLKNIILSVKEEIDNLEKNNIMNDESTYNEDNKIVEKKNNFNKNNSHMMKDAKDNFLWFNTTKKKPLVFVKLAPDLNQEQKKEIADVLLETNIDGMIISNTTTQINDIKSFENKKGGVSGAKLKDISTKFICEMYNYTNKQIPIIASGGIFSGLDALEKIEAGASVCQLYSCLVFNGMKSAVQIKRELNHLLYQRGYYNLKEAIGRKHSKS

Compound	z-score [1]	z-score [2]	z-score [3]	z-score [4]	z-score [5]	z-score [6]	z-score [7]	z-score [8]	z-score [9]	z-score [10]	z-score [11]	z-score [12]	z-score [13]	composite z-score [14]	z-score [15]	z-score [16]	z-score [17]	z-score [18]	z-score [19]	composite z-score [20]
CCOC(=O)C[C@H]1[C@H](OC(=O)c2cc3ccccc3oc2=O)[C@@H](NC(=O)c2ccc3ccccc3n2)c2cc(OCCCO)ccc2N1C(=O)c1ccc2ccccc2n1	0.513	1.27	0.717	-0.255	-0.719	0.082	-0.33 (inactive)	-0.115	1.17	-0.82 (inactive)	0.165	-0.535 (inactive)	0.35 (inactive)	0.315 (inactive)	-0.766 (inactive)	-0.361 (inactive)	1.72 (inactive)	0.627 (inactive)	-0.594	0.035
[N-]=[N+]=Nc1ccccc1[C@@H]1OC(c2ccc(OCCCO)cc2)=N[C@]1(CCS(=O)(=O)c1ccccc1)C(=O)NCc1ccccc1	0.282	0.803	0.82	-0.723	-0.185	0.136	3.88 (inactive)	-1.03	-0.856	-0.725 (inactive)	-0.287	1.18 (inactive)	-0.37 (inactive)	-2.59 (inactive)	0.727 (inactive)	1.4 (inactive)	0.439 (inactive)	1.01 (inactive)	-0.893	0.125
Cc1ccc(S[C@]2(C(=O)O)CC(=O)N(Cc3ccccc3C(F)(F)F)[C@@H]2c2ccc(CO)cc2)cc1	0.391	-0.208	0.775	-0.804	0.393	0.143	0.998 (inactive)	0.171	-0.446	0.142 (inactive)	0.44	-0.0891 (inactive)	0.478 (inactive)	0.52 (inactive)	0.127 (inactive)	0.383 (inactive)	0.232 (inactive)	1.14 (inactive)	-0.285	-0.313
COc1ccc([Si](C)(C)[C@@H]2[C@@H](CC(=O)N(CCO)Cc3ccccc3)O[C@]3(C(=O)N(C)c4c(Br)cc(C)cc43)[C@H]2C)cc1	-2.07	-0.0228	-2.44	-2.75	-4.38	-2.82	-0.68 (inactive)	-1.17	-2.11	-0.99 (inactive)	-1.57	-0.951 (inactive)	-1.79 (inactive)	0.216 (inactive)	0.802 (inactive)	1.64 (inactive)	-0.109 (inactive)	-0.75 (inactive)	-2.21	-0.174
COC(=O)[C@@]1(Cc2ccc(OC)cc2)[C@H]2c3cc(C(=O)N(C)C)n(Cc4cc(F)c(F)c(F)c4)c3C[C@H]2CN1C(=O)c1ccccc1	-1.81	0.745	-0.909	-1.59	-2.93	3.22	-0.149 (inactive)	-0.863	-0.971	-1.48 (inactive)	-1.07	1.83 (inactive)	-2.61 (inactive)	-2.65 (inactive)	4.06 (inactive)	0.726 (inactive)	-0.337 (inactive)	-0.622 (inactive)	-2.32	0.0957
CCOC(=O)C1=CCC(c2cccc(Cl)c2)O1 (stereo not given)	-1	0.464	-0.531	-0.488	-1.15	-0.454	-0.627 (inactive)	0.96	-0.472	1.16 (inactive)	0.482	-4.22 (inactive)	0.402 (inactive)	-0.863 (inactive)	0.601 (inactive)	-1.6 (inactive)	0.484 (inactive)	-0.16 (inactive)	-0.0798	0.19
COCCOC(=O)N1C(=O)[C@@]2(c3cc(C#CCCO)ccc31)[C@H](C(=O)NC[C@H](O)c1ccccc1)[C@H]1C(=O)O[C@H](c3ccccc3)[C@H](c3ccccc3)N1[C@@H]2c1ccccc1OCCO	1.27	0.904	1.21	-1.96	-3.05	-1.36	0.833 (inactive)	-0.844	-0.424	0.715 (inactive)	0.446	0.446 (inactive)	0.0837 (inactive)	0.246 (inactive)	1.12 (inactive)	1.88 (inactive)	0.136 (inactive)	0.259 (inactive)	-0.135	0.0593
C[N+](C)(C)CCCCCCNC(=O)[C@@H]1C[C@@H]2C(=O)NCC(=O)N2[C@@H]1c1ccc(O)cc1	-0.261	-0.166	0.517	-0.0232	0.0324	-1.58	0.251 (inactive)	-0.0725	-0.534	0.28 (inactive)	0.811	0.0566 (inactive)	0.562 (inactive)	-1.45 (inactive)	-0.447 (inactive)	0.311 (inactive)	0.182 (inactive)	0.128 (inactive)	0.203	-0.128
C=CCOC(=O)[C@@H]1[C@H]2C(=O)O[C@H](c3ccccc3)[C@H](c3ccccc3)N2[C@H](c2ccc(OCCOC(=O)[C@H]3C[C@H]4C(=O)N[C@@H](Cc5ccccc5)C(=O)N4[C@H]3c3cccc(OCCO)c3)cc2)[C@@]12C(=O)Nc1ccc(I)cc12	0.188	-0.282	0.921	-3.18	-0.493	0.244	0.473 (inactive)	-0.903	-1.57	0.535 (inactive)	-0.208	-0.215 (inactive)	-1.94 (inactive)	-3.73 (inactive)	0.199 (inactive)	2.13 (inactive)	-0.847 (inactive)	0.573 (inactive)	-1.01	-0.128
